The list is not random: actives were taken first. Their share in the collection is about 3.8%.
TGFb inhibitor – inhibitors of TGF-b signaling; HepG2 CAGA-GFP TGF-b/SMAD3 reporter, GFP fluorescence, 18 h; TGF-beta stimulated, 500 pg/mL final; Potency, µM (series often up to 46.1 µM), inactives show top-dose activity, negative = inhibition, usual class: inhibitors; hit rate 1.2% among 410,000; further: on the % scale 0 is the no-effect control and ±100 the full control effect; nearly all actives have a fitted effect of over 65% in size
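HEPG2 CAGA-GFP reporter cells (1000/well, DMEM with 1% FBS) received compounds, then recombinant TGF-beta at 500 pg/mL final for 18 hours at 37 degrees C. Per-cell GFP summed per well was normalised to unstimulated and stimulated DMSO controls before curve fitting.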
Nrf2 block – inhibitors of Nrf2 signaling; A549 ARE-Fluc reporter, luciferase luminescence, 18-24 h; hit rate 2.1% among 360,000; Potency, µM (doses to about 46 µM), inactives show top-dose activity change, negative = inhibition, actives largely listed as inhibitors; further: on the % scale 0 is the no-effect control and ±100 the full control effect; nearly all actives have a fitted effect of over 60% in size
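Quantitative HTS in A549 cells stably bearing an antioxidant response element-firefly luciferase construct. Inhibition of Nrf2-driven transcription was scored by luminescence after 18-24 h of compound exposure at 37 °C.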
ATXN2 expr inh – ATXN2 expression inhibition; HEK-293 ATXN2-luciferase reporter, luminescence, 24 h; Potency, µM (highest dose often 57 µM), for inactives: at the highest dose activity change, negative = inhibition, most hits filed as inhibitors; hit rate 0.72% among 360,000; AID 1745845; further: on the % scale 0 is the no-effect control and ±100 the full control effect; nearly all actives have a fitted effect of over 55% in size
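qHTS (up to 57 uM final) was run with 24 h compound exposure of reporter cells at 37 °C. Each well was multiplexed: SteadyGlo luminescence measured ATXN2-luciferase expression after a fluorogenic Gly-Phe-AFC viability readout (25 uM final).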
HepG2 viability – counter-screen for TGF-b inhibitors: cytotoxicity in HepG2 cells | HepG2 CAGA-GFP viability, ATP luminescence, 18 h | hit rate 0.76% among 410,000 | Potency, µM (titrated, usually from 46.1 µM), for the others: at the highest dose activity change, negative = cytotoxicity, usual class: cytotoxic
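CellTiter-Glo luminescence gave cytotoxicity after 18 hours at 37 degrees C. The cells were HepG2 CAGA-GFP in 1% FBS DMEM, stimulated with 500 pg/mL TGF-beta after compound addition. %Activity was normalised to no-cell wells (complete cell-killing) and DMSO (no toxicity), and curves were fitted and classified.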
A549 viability – A549 cytotoxicity, counter-screen for Nrf2 inhibitors; hit rate 0.16% among 390,000; Potency, µM (doses to about 46 µM), inactives show top-dose activity change, negative = cytotoxicity, hits mostly inhibitors; A549 ARE-Fluc cells, CellTiter-Fluor viability, 18-24 h; AID 504648; further: on the % scale 0 is the no-effect control and ±100 the full control effect
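A549 ARE-Fluc cells in 5% FBS OPTI-MEM, 5000 cells/well, rested 2 h then exposed to compounds in concentration-response for 18-24 h at 37 °C. Viability by CellTiter-Fluor fluorescence (Ex 405/Em 525) after 30 min; luciferase luminescence (BugLite, 15 min, RT) read afterwards.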
ATXN viability – reduces viability in counter-screen for ATXN expression inhibitors; AID 651635; Potency, µM (highest dose often 56.7 µM), actives largely listed as cytotoxic; S2 cells (HEK-293 line with an ATXN2-luciferase reporter) viability, CellTiter-Fluor protease fluorescence, 24 h; hit rate 0.49% among 400,000; further: nearly all actives have a fitted effect of over 40% in size
* marks the source's active call; other numbers are inactive results; i = inactive; ? = inconclusive; . = no result shown; ! = not active in a repeat; [ ] = remark or other dose. The call rests on the fitted dose curve; in most records, active means well fitted curve in the direction sought with a large enough effect; inconclusive means small, poorly fitted or top-dose-only effect, or another doubt; inactive means no such curve, though single readings can be large; an effect the other way counts as inactive or inconclusive. Potency means the concentration at half of the fitted maximal effect.

SMILES	TGFb inhibitor	Nrf2 block	ATXN2 expr inh	HepG2 viability	A549 viability	ATXN viability
O=C(CN1CCOCC1)Nc1ccccc1Sc1ccc(Cl)cc1	-2.5%	29.1µM*	-18.6%[11.3 µM]	-1.3%	-2.1%	i
COc1cccc(Nc2nc(C(N)Cc3ccc(Cl)cc3)cs2)n1 (stereo not given)	?	.	25.1µM*	-72.6%	.	31.6µM*
CCc1ccc(N2CC(C(=O)Nc3cccc(S(=O)(=O)N4CCCC4)c3)CC2=O)cc1 (stereo not given)	?	?	-4.7%	3.0%	-1.5%	i
CCc1cccc(C)c1NC(=O)C1CCN(S(=O)(=O)Cc2ccccc2)CC1	0.2%	11.4%	-7.1%	1.5%	18.6%	?
CC(C)(C)NCC(=Cc1ccccc1)C(=O)c1ccccc1	8.91µM*	?	8.44µM*	-100.0%	?	10.6µM*
O=C(C1CC1)N1CCC(c2nc(-c3ccc(S(=O)(=O)N4CCCC4)cc3)no2)CC1	?	-2.3%	-7.7%	-37.9%	-6.0%	i
COc1cccc(C2C(C(=O)Nc3nc4ccccc4s3)=C(C)NC3=C2C(=O)CC(C)(C)C3)c1OC (stereo not given)	4.5%	16.4µM*	-2.7%	7.2%	-15.3%	.
O=C1Cc2c(-c3ccccc3)cc(-c3cccc(Cl)c3)nc2-c2ccccc2N1	-7.7%	?	?	0.891µM*	-6.2%	?
Cc1ccc(S(=O)(=O)NCc2ccccc2)cc1C(=O)N(C)Cc1ccc(F)cc1	?	23.1µM*	-10.9%	-22.3%	-11.7%	i
O=C(Oc1c(CN2CCOCC2)cc(Cl)c2cccnc12)c1ccccc1Cl	?	-23.1%	?	3.55µM*	-24.4%	?
CCSC1=C(C#N)C(c2cccs2)C(C(=O)OC)=C(C)N1 (stereo not given)	-18.7%	23.1µM*	15.8%	-22.7%	?	i
CCSc1nsc(NC(=O)Nc2ccccc2F)n1	?	?	38.0%	-39.3%	-25.8%	?
C/C=C1\[C@H]2C=C(C)C[C@]1(N)c1ccc(=O)[nH]c1C2	.	.	15.2%	.	.	i
COc1cccc(-c2cc3nc(-c4ccccc4)cc(N4CCCC(O)C4)n3n2)c1 (stereo not given)	12.6µM*	?	.	-32.4%	-4.3%	i
Cc1csc2c(N3CCN(C(=S)Nc4ccc(F)cc4F)CC3)ncnc12	-18.5%	18.4µM*	-12.3%	2.9%	-5.0%	i
Cc1ccc(Nc2cc(Cl)nc(N)n2)c([N+](=O)[O-])c1	8.5%	-3.9%	15.7%	3.5%	-4.1%	i
COc1ccccc1CN(C)CC(=O)Nc1ccccc1-c1ccccc1	-0.2%	23.1µM*	-17.3%	2.1%	?	i
Cc1ccc(C)c(S(=O)(=O)NCC(c2ccco2)S(=O)(=O)c2ccc(F)cc2)c1 (stereo not given)	11.2µM*	.	.	-37.3%	5.0%	.
O=Nc1c(O)n(Cc2ccc(Cl)cc2Cl)c2ccccc12	?	0.2%	0.7%	5.01µM*	-17.7%	i
O=C(Cn1c(=O)nc(-c2ccccc2F)c2cc(Cl)ccc21)Nc1ccccc1C(F)(F)F	22.5%	.	.	1.7%	?	.
Cc1cc(C)cc(NC(=O)COC(=O)Cn2cnc3c2c(=O)n(C)c(=O)n3C)c1	-10.9%	4.0%	-5.4%	-13.3%	0.0%	i
CCCCN(C(=O)CSc1nnc(-c2ccc(Cl)cc2)o1)c1c(N)n(CC(C)C)c(=O)[nH]c1=O	-0.3%	18.4µM*	-14.9%	-13.9%	?	i
Cc1cc(-c2ccc(S(=O)(=O)Nc3ccc(Br)c(C)c3)s2)on1	12.6µM*	-22.2%	.	-50.5%	-13.8%	.
Oc1ccc(-c2nc(-c3ccccc3)c(-c3ccc(Br)cc3)[nH]2)cc1	?	-23.2%	?	-110.9%	-6.7%	?
COc1ccc(NC(=O)COC(=O)Cc2c(F)cccc2Cl)cc1OC	-15.6%	5.9%	9.8%	8.5%	4.9%	i
SMILES	TGFb inhibitor	Nrf2 block	ATXN2 expr inh	HepG2 viability	A549 viability	ATXN viability
CN(C)[C@@H](CCOc1cccc2ccccc12)c1ccccc1	.	.	31.6µM*!	.	.	?
Cc1ccc(N/N=C(\C#N)C(=O)c2ccsc2)cc1	?	?	.	-22.0%	-16.0%	i
Cc1ccc2nc(SC(C)C(=O)N3CCOCC3)[nH]c2c1 (stereo not given)	-3.6%	?	42.7%	8.2%	1.5%	i
Cc1c(C(=O)O)oc2ccc(S(=O)(=O)N3CCCC3)cc12	0.4%	-6.8%	.	1.1%	0.1%	i
O=C(Nc1cccc(C(F)(F)F)c1)C1CCN(S(=O)(=O)c2ccc(N3CCCC3=O)cc2)CC1	?	13µM*	?	-14.7%	?	i
CC(C)C(N)c1csc(NC(=O)Nc2ccc(OC(F)(F)F)cc2)n1 (stereo not given)	20µM*	.	?	20µM*	.	20µM*
CC(=O)Nc1cc(-c2nc3cc(Cl)ccc3o2)ccc1C	-2.4%	?	61.8%	-12.7%	8.8%	i
COc1ccc(S(=O)(=O)NCCc2sc(-c3ccccc3)nc2C)cc1OC	-2.9%	.	-13.4%	-29.6%	-1.0%	i
Cc1cc(C)nc(NS(=O)(=O)c2ccc(NC(=O)c3nc(SC(C)C)ncc3Cl)cc2)n1	-14.1%	-27.1%	-11.8%	-47.7%	-1.8%	i
COc1ccc2cc(C(=O)/C=C/c3cc(OC)c(O)c(OC)c3)ccc2c1	?	?	-14.1%	17.8µM*	-6.6%	?
OCC1(Cc2ccc(Cl)cc2)CCN(Cc2ccccc2F)CC1	-10.0%	-7.2%	-35.4%	-26.2%	6.9%	i
O=[N+]([O-])c1ccc(/C=N/N=C/c2ccc([N+](=O)[O-])o2)o1	?	?	16.8µM*	-15.5%	20.6µM*	?

Screening data deposited in PubChem by National Center for Advancing Translational Sciences (NCATS).
